The subject of assay [1] is Human papillomavirus type 1a protein E7 (residues 44-93). The assay can be described thus: small molecules binding HPV E7 44-93 – biochemical, small-molecule microarray, residues 44-93, 635 nm fluorescence, primary screen (AID 1108).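 Further: E7 fragment applied at 1 µg/mL in TBST for 1 h at 4 C; score combines spot fluorescence with its signal to noise ratio.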 The conditions noted are these: fluorescence 635 nm, higher = more signal.
A short description of assay [2]: hepatitis C replication reporter changes, two-sided – Huh7 cells, luciferase reporter, HCV replication inhibitor project, primary screen (AID 1109).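 Further: huh7 hepatoma cells harbouring a luciferase neomycin HCV replicon reporter; luciferase luminescence as measure of HCV replicon replication; test concentration not given here.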 The conditions noted are these: Huh7 HCV replicon luciferase reporter, 48 h; higher = more signal. For orientation: Reporter assays use an easily measured gene product as a stand-in for the process of interest.
For assay [3], the target named is Left-right determination factor 2 (Homo sapiens) (UniProt O00292). The assay can be described thus: small molecules binding LEFTY2 protein – biochemical, small-molecule microarray, 635 nm fluorescence scan, primary screen (AID 1110). The conditions noted are these: higher = more signal.
Assay [4] has as its target Calmodulin-1 (Homo sapiens) (UniProt P0DP23). The assay can be described thus: small molecules binding calmodulin-1 with EGTA – biochemical, small-molecule microarray, Cy5-labelled CALM1, profiling panel (AID 1111).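 Further: labelled calmodulin applied in Tris saline Tween buffer holding calcium plus EGTA and DTT.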 Conditions: Cy5-CALM1 binding fluorescence, higher = more signal.
Assay [5] shares this target. The assay is described as follows: small molecules binding Ca-loaded calmodulin-1 – biochemical, small-molecule microarray, Cy5-labelled CALM1, plus calcium, artefact control for SMM control-protein annotation, profiling panel (AID 1112).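 Further: score merges spot fluorescence with signal to noise from triplicate slides.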 Conditions: Cy5-CALM1 binding fluorescence, higher = more signal.
The nature of assay [6]: probe aWnt5a binding to arrayed compounds – biochemical, biotinylated probe, 635/667 nm fluorescence, primary screen (AID 1113).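 Further: score merges 667 nm fluorescence intensity with signal-to-noise per printed feature.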 The conditions noted are these: small-molecule microarray, higher = more signal.
Assay [7] can be described thus: probe aShh binding to arrayed compounds – biochemical, biotinylated probe, 635/667 nm fluorescence, primary screen (AID 1114).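 Further: probe is biotin-labelled aShh protein from a stem cell growth factor screen; measures binding of labelled protein to compounds printed on the slide; score merges feature fluorescence at 667 nm with signal-to-noise.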 The conditions noted are these: small-molecule microarray, higher = more signal.
A short description of assay [8]: probe aNog binding to arrayed compounds – biochemical, biotinylated probe, 635/667 nm fluorescence, primary screen (AID 1115).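 Further: probe is biotinylated aNog protein used at 0.15 µg/mL for 1 h at 4 C; z-score combines 667 nm fluorescence of each spot with its signal to noise.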 Conditions: small-molecule microarray, higher = more signal.
Assay [9] has as its target Torsin-1A-interacting protein 1 (Homo sapiens) (UniProt Q5JTV8). The assay is described as follows: compound microarray binding of lysate hLAP1 – cell lysate, small-molecule microarray, COS7 lysate, 635/667 nm fluorescence, primary screen (AID 1116). The conditions noted are these: 635 nm fluorescence, higher = more signal.
Assay [10] has as its target Alpha-bungarotoxin (Bungarus multicinctus) (UniProt P60615). The assay is described as follows: compounds binding labelled alpha-BTX control protein – biochemical, small-molecule microarray, Alexa647 label, 635/667 nm fluorescence, artefact control for SMM control protein annotation, profiling panel (AID 1117). Conditions: alpha-BTX-A647 binding fluorescence, higher = more signal.

The next assay deals with Albumin (Bos taurus) (UniProt P02769). The assay is described as follows: compounds binding labelled BSA control protein – biochemical, small-molecule microarray, Alexa647 label, 635/667 nm fluorescence, artefact control for SMM control protein annotation, profiling panel (AID 1118).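 Further: score merges 667 nm emission intensity and signal-to-noise per printed compound spot.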 Conditions: BSA-A647 binding, fluorescence 635 nm, higher = more signal.
The nature of assay [11]: probe aXIP binding to arrayed compounds – biochemical, NeuroSMM set, 635/667 nm fluorescence, primary screen (AID 1119).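 Further: probe is the protein aXip251-270 applied at 1 µg/mL to compound-printed slides; binding of probe to printed compounds measured as 667 nm fluorescence plus signal to noise.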 The conditions noted are these: small-molecule microarray, higher = more signal, called active from +8 up or from −8 down.
Assay [12] is described as follows: probe aNOTCH3 binding on compound microarray – biochemical, small-molecule microarray, 635/667 nm fluorescence, primary screen (AID 1120).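 Further: probe is a biotin-tagged antibody raised against NOTCH3 rather than NOTCH3 protein; score merges spot fluorescence near 667 nm with spot signal to noise.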 Conditions: higher = more signal.
A short description of assay [13]: probe aNOTCH2 binding on compound microarray – biochemical, small-molecule microarray, 635/667 nm fluorescence, primary screen (AID 1121).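 Further: score merges feature fluorescence read at 667 nm with its signal to noise.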 Conditions: higher = more signal.
For assay [14], the target named is Carbonic anhydrase 2 (Homo sapiens) (UniProt P00918). The assay is described as follows: compounds binding carbonic anhydrase 2 – biochemical, small-molecule microarray, Alexa647-labelled CAII, profiling panel (AID 1122). Conditions: CAII-A647 binding fluorescence, higher = more signal.
Assay [15] is described as follows: COS7 lysate on small-molecule microarray, probe aHis, 635 nm (AID 1123).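 Further: z-score combines 667nm fluorescence intensity with signal-to-noise per printed compound spot.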 Conditions: COS7 cell lysate, fluorescence, higher = more signal.
Assay [16] is described as follows: probe aLAP1 signal on lysate-treated microarray – cell lysate, small-molecule microarray, COS7 lysate, primary screen (AID 1124).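 Further: lysate comes from COS7 cells expressing LAP1 and is applied at 0.3 µg/mL; score merges spot fluorescence near 667 nm with signal-to-noise over triplicate slides.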 The conditions noted are these: probe aLAP1, fluorescence, higher = more signal.
The test system of the next assay is Sam68 (KHDRBS1). The assay is described as follows: compounds binding KHDRBS1 protein – biochemical, small-molecule microarray, 635 nm fluorescence, primary screen (AID 1125).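 Further: score merges 667 nm channel intensity with signal to noise over triplicate slides.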 The conditions noted are these: higher = more signal.
Assay [17] has as its system Chordin-like protein 2 (CHRDL2). The assay is described as follows: compounds binding chordin-like 2 – biochemical, small-molecule microarray, 635 nm fluorescence, primary screen (AID 1126).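 Further: printed compound slides probed with Chrdl2 protein at 4 µg/mL for 1 h at 4 C; score merges 667 nm emission intensity with signal to noise over three replicate slides.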 Conditions: fluorescence 635 nm, higher = more signal.
The target in assay [18] is Concanavalin-A (Canavalia ensiformis) (UniProt P02866). The assay can be described thus: compounds binding concanavalin A lectin – biochemical, small-molecule microarray, Alexa647 label, 635 nm, artefact control for SMM control protein annotation, primary screen (AID 1127).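 Further: z combines 667 nm emission intensity with signal-to-noise across three replicate slides.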 The conditions noted are these: ConA-A647 binding fluorescence, higher = more signal.

“And” between values parts separate entries of the source, which are not always exact repeats. Equal values may be shown once. The source made the active and inactive calls.

Alpha-bungarotoxin (Bungarus multicinctus), sequence (P60615 whole entry, looked up): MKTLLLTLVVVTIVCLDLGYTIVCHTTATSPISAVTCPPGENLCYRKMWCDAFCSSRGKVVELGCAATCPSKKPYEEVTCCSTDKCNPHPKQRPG
Albumin (Bos taurus), sequence (P02769 whole entry, looked up): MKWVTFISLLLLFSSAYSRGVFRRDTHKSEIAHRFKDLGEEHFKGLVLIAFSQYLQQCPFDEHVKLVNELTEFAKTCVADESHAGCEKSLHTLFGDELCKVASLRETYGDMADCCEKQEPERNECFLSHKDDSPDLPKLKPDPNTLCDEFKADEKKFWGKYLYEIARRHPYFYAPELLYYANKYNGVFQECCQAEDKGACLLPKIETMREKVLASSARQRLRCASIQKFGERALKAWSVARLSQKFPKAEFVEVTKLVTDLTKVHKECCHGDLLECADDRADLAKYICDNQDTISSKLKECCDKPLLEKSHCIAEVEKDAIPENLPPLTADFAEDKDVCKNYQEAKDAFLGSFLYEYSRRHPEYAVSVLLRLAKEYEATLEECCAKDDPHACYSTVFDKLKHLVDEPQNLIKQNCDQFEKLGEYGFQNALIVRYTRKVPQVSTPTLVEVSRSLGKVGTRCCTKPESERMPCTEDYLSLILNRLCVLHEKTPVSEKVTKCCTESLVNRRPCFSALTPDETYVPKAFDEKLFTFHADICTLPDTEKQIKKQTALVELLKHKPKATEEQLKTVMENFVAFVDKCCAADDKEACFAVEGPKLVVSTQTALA
Left-right determination factor 2 (Homo sapiens), sequence (O00292 whole entry, looked up): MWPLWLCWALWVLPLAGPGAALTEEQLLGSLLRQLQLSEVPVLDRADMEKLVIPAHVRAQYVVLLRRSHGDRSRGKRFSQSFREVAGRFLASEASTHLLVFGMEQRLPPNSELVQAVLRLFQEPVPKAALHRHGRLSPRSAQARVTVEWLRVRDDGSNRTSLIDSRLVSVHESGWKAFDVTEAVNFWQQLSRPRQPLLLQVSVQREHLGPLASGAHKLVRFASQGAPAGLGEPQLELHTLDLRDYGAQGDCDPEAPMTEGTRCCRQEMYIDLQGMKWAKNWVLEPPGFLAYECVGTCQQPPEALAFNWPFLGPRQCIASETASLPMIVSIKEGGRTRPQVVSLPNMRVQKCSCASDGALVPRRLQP
Torsin-1A-interacting protein 1 (Homo sapiens), sequence (Q5JTV8 whole entry, looked up): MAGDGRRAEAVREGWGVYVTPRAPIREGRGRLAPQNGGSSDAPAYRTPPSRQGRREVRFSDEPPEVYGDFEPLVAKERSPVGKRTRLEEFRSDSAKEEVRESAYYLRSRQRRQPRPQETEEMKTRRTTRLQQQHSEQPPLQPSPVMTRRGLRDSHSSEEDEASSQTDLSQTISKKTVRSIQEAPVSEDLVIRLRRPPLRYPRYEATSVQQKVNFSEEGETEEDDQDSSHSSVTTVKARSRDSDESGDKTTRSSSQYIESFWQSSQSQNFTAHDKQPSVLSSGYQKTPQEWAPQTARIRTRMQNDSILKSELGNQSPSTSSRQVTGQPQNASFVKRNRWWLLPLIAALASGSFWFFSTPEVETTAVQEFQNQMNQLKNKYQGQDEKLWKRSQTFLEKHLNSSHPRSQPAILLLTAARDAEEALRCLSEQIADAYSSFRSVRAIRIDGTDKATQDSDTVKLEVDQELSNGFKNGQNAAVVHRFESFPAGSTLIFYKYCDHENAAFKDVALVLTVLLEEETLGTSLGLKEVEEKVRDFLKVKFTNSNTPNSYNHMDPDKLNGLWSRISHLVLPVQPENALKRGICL
Concanavalin-A (Canavalia ensiformis), sequence (P02866 whole entry, looked up): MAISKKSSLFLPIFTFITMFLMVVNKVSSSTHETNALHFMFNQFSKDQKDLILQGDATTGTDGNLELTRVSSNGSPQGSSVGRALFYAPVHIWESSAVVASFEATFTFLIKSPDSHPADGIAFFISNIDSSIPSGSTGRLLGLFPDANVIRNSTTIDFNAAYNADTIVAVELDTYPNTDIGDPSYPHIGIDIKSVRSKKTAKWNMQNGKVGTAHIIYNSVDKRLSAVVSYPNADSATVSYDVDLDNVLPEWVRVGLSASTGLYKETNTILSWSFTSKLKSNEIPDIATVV

Consider `C=CCN(C(=O)C(c1cccs1)N(C(=O)/C=C\C(=O)O)c1ccc(CCO)cc1)c1ccc(OC)cc1` (stereo not given), for which the composite z-score is -1.01 and -1.64 in assay [1]; -3 and -5.82 in assay [3]; -0.453 and -1.54 in assay [4]; 0.742 and -0.222 in assay [5]; -0.203 and -0.27 in assay [6]; -0.0709 and -0.138 in assay [7]. Also, the composite z-score is -0.541 and -0.126 in [8]; -1.16 and -1.72 in [9]; -0.664 and -2.33 in [10]; 0.254 and -1.1 with Albumin (Bos taurus); -0.299 and -0.451 in assay [12]; -0.164 and -0.19 in assay [13]. Further, the composite z-score in assay [14] was 0.89 and -0.733; in [15], -0.416 and -1.29; in assay [16], -1.17 and 0.112; with Sam68 (KHDRBS1) it was -1.79 and -2.22; in [17], -1.65 and -3.12; in assay [18] it was -1.33 and -2.24. For the same compound, in assay [2], the z-score was -0.465 and -0.171. In addition, in assay [11], the composite Z-score is -0.16 (inactive) and -0.902 (inactive).

With `C[C@@H]1CC[C@H]2C(=O)NC[C@@H](O)CN2[C@H]1c1ccc(Br)cc1`, the composite z-score in assay [1] is 0.111 and -0.325; in assay [3], -0.0095 and 0.204; in assay [4], -0.234 and -0.448; in assay [5] it was -0.342 and -0.438; in assay [6], -0.0758 and -0.0405; in assay [7], -0.138 and 0.235. Besides, the composite z-score was 0.0014 and -0.194 in assay [8]; 0.36 and 0.348 in assay [9]; 0.141 and -0.195 in assay [10]; 0.446 and -0.624 in the assay with Albumin (Bos taurus); -0.0598 and -0.207 in assay [12]; -0.14 and -0.046 in assay [13]. The composite z-score in assay [14] is 0.702 and -0.138; in [15], 0.703 and 0.229; in assay [16], -0.172 and -0.0957; with Sam68 (KHDRBS1) it was -0.46 and 0.119; in assay [17], -0.119 and 0.127; in assay [18] it was 0.407 and -0.416. Moreover, the z-score in [2] is -0.376 and -0.362. Moreover, the composite Z-score in assay [11] is -0.312 (inactive) and 0.171 (inactive).

As for `Cc1cc2c(nc1C)CCCN2CC(O)CN1CCCc2nc(-c3ccc(Br)cc3)ccc21` (stereo not given), the composite z-score in [1] is 1.32 and 1.19; in assay [3], 0.917 and 0.75; in assay [4], 0.645 and 1.01; in assay [5], -0.0329 and 0.151; in assay [6], 0.361 and 0.499; in assay [7] it was 0.641 and 1.58. Further, the composite z-score was 0.676 and 1.1 in [8]; 0.126 and 1.1 in assay [9]; 1.92 and 2.78 in assay [10]; -0.473 and 0.163 with Albumin (Bos taurus); 0.569 and 0.969 in assay [12]; 0.174 and 0.519 in assay [13]. Besides, the composite z-score in assay [14] is 0.492 and 0.401; in assay [15], 0.531 and 1.25; in assay [16], 0.741 and 0.489; in the assay with Sam68 (KHDRBS1) it was 1.29; in assay [17] it was 0.955 and 1.08; in assay [18], 0.975 and 1.03. Further, in assay [2], the z-score was -1.3 and -2.09. Also, in assay [11], the composite Z-score is 2.2 (inactive) and 4.49 (inactive).

`C[C@@]1([C@@H](NC(=O)Cc2ccccc2)c2ccc(-c3ccccc3)cc2)C[C@H]1C1CCCCC1`: the composite z-score was 0.208 and 0.778 and 1.16 in assay [1]; -0.109 and -0.069 and 0.118 in assay [3]; 1.7 and 1.95 and 1.63 in [4]; 1.26 and 1.28 and 0.753 in assay [5]; 0.631 and 1.04 and 0 in assay [6]; 2.22 and 2.04 and -0.493 in assay [7]. The composite z-score in assay [8] was 0.292 and 1.37 and 1.17; in assay [9] it was -0.288 and -0.307 and 0.775; in [10] it was 1 and 0.582 and 1.93; with Albumin (Bos taurus) it was 0.895 and 0.715 and 0.978; in assay [12] it was 0.767 and 1.49 and -0.137; in assay [13], 0.24 and 0.797 and -0.324. Also, the composite z-score is 0.426 and 0.62 and 0.464 in [14]; 0.0877 and 1.59 and 2.69 in [15]; 0.566 and 1.22 and 0.475 in assay [16]; 0.158 and 0.69 and 1.33 with Sam68 (KHDRBS1); 0.261 and -0.0345 and -0.954 in assay [17]; 0.956 and 0.166 and 1.12 in assay [18]. Besides, the z-score in assay [2] was -2.39 and -1.33 and -0.271. Also, the composite Z-score in assay [11] is 1.18 (inactive) and 0.111 (inactive) and 0.428 (inactive).

Consider `CO[C@H]1COC(=O)CC=C[C@H](C)[C@H](OC)COC(=O)[C@@H](C)COC(=O)CC=C[C@@H]1C`, for which the composite z-score in [1] was 0.25 and -0.333; in assay [3], 0.953 and 0.546; in assay [4], -1.51 and -1.76; in [5], -1.68 and -2.71; in [6], -0.0172 and -0.147; in [7], -0.304 and 0.0899. In addition, the composite z-score in assay [8] is -0.194 and -0.176; in assay [9], 0.123 and -0.771; in [10] it was -0.683 and -0.62; in the assay with Albumin (Bos taurus), -0.774 and -0.721; in assay [12] it was -0.0984 and -0.0932; in assay [13] it was -0.153 and -0.14. The composite z-score was -0.173 and -0.455 in [14]; -0.315 and -0.798 in assay [15]; -0.497 and -0.561 in assay [16]; 0.467 and 0.0015 in the assay on Sam68 (KHDRBS1); 1.16 and 0.85 in [17]; -0.413 and -1.52 in assay [18]. Also, the z-score in assay [2] was 0.228 and 0.343. Besides, in [11], the composite Z-score was 0.606 (inactive) and -0.054 (inactive).
